CF NFkB inh – inhibitors of PAF-induced NF-kB signaling, primary screen, cell-based, GFP fluorescence, uHTS; KKLEB NF-kB-GFP reporter, GFP fluorescence overnight; inhibition, % at 5 µM; 0.86% of 360,000 active; AID 588850, 2011;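 active means at least 50% inhibition at 5 µM, scaled per plate between neutral and stimulator controls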;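 further: PAF is a Pseudomonas aeruginosa culture filtrate used as stimulus; plate controls were PAF-stimulated DMSO wells for no effect and unstimulated DMSO wells for full effect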
TRPM1 prom inh – inhibitors of MITF-dependent TRPM1 promoter reporter, primary screen, cell-based, SK-MEL-5, single point, luciferase; SK-MEL-5 TRPM1 promoter luciferase, 24 h; inhibition, % at 12.5 µM; 0.83% of 330,000 active; AID 488899, 2010;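 active means mean inhibition across replicates of 60% or more, whatever share of single replicates reaches that level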
HIF-2a block – HIF-2a reporter inhibitors, primary screen, luminescence, 786-0 RCC cells; inhibition, % at 18.8 µM; 0.72% of 360,000 active; 786-0 RCC cells HIF-2a reporter, luciferase luminescence, overnight;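 active means inhibition of the luminescence signal of 40% or more relative to plate controls, in a single-dose primary screen at 18.75 µM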
Peg3 prom inh-1 – Peg3 promoter-driven luciferase inhibitors, primary screen, cell-based, HeLa, luciferase luminescence. HeLa PEG-Prom luciferase reporter, overnight. inhibition, % at 20 µM. 1.7% of 360,000 active;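 active means inhibition of at least 50% at 20 µM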
KKLEB cytotox – cytotoxicity in KKLEB CF airway cells, primary screen, cytotoxicity control for CF NF-kB inhibitor project, cell-based, uHTS, fluorescence assay plates | KKLEB CF airway cells viability, ATPlite luminescence, overnight; hits give low values; cells stimulated with P. aeruginosa culture filtrate | activity change (cytotoxicity), % at 5 µM | 0.36% of 360,000 active | AID 602141, 2011;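 active means corrected activity change at or below -50% at 5 µM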
Shn3 3UTR inh – reduction of Shn3 3'UTR firefly luciferase signal, primary screen, Schnurri-3 inhibitor project, cell-based, Clone20 osteoblasts, set 2 | Clone20 osteoblast Shn3 3'UTR firefly luciferase, 24 h | inhibition, % at 12.5 µM | 0.52% of 360,000 active | AID 588674, 2011;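 active means mean inhibition of at least 75% with every replicate also reaching 75%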;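 further: 0% = median of neutral control wells and 100% = pilot-screen positive control compound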
Peg3 prom inh-2 – Peg3 promoter reporter inhibitors, retest, confirmation, cell-based, HeLa, luciferase reporter, single concentration. shares compounds with Peg3 prom inh-1. HeLa PEG-Prom luciferase reporter, luminescence, overnight. inhibition, % at 20 µM. 84% of 1,300 active. AID 602417, 2012;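 active means at 20 µM dose, 40% or more inhibition averaged across four replicates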
CF NFkB conf – inhibitors of PAF-induced NF-kB signaling, retest, confirmation, cell-based, GFP fluorescence, single concentration | shares compounds with CF NFkB inh | KKLEB CF airway cells, overnight | inhibition, % at 5 µM | 64% of 1,300 active | AID 602472, 2012; in the data active means inhibition above about 40%;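 further: stimulus PAF is a Pseudomonas aeruginosa filtrate and not platelet activating factor; plate controls were DMSO wells with stimulus for no effect and unstimulated DMSO wells for full effect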
Mdm2-MdmX confirm – retested Mdm2-MdmX interaction blockers, confirmation, cell-based, luminescence, single concentration, set 2; AID 504601, 2011; SaOS-2 split-luciferase Mdm2/MdmX complementation; inhibition, % at 8 µM; shares compounds with HIF-2a block; 99% of 740 active;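 active means mean inhibition of the luminescence signal across two replicates at or above 26 percent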
Target sequence (O15151 whole entry, looked up): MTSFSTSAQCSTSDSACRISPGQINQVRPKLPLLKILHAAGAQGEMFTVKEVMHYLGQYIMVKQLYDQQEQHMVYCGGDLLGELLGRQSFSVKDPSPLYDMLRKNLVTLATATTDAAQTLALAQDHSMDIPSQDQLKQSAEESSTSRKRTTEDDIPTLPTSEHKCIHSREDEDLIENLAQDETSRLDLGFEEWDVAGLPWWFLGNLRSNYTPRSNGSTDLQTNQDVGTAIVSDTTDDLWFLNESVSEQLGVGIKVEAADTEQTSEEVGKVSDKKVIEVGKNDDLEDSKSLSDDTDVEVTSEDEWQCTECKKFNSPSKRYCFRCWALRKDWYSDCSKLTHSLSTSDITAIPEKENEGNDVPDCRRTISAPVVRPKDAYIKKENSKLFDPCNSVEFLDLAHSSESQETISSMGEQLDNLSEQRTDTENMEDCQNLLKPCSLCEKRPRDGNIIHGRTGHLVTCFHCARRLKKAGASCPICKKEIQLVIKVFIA
Target sequence (Q00987 whole entry, looked up): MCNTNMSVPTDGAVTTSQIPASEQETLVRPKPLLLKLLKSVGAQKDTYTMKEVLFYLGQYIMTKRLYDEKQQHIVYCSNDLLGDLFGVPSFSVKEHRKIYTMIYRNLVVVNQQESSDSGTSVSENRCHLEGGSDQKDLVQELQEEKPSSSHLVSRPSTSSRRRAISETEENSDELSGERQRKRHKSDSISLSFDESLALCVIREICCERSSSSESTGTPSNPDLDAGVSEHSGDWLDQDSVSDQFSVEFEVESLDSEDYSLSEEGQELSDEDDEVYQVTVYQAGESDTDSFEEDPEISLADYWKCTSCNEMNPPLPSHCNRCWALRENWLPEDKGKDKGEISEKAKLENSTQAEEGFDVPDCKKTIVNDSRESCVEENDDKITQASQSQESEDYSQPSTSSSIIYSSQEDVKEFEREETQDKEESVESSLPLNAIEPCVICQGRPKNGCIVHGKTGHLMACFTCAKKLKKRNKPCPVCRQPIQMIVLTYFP
HIF-2a conf – HIF-2a reporter inhibitor retest, confirmation, luminescence, 786-0 RCC cells. shares compounds with HIF-2a block. HIF-2a luciferase reporter luminescence, overnight. inhibition, % at 18.8 µM. 56% of 1,800 active. AID 651580, 2012;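 active means mean inhibition across four replicates of at least 40 percent at the single tested concentration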
HIF-1a cs – HIF-1a luciferase reporter signal reduction – MiaPaCa-2 cells, single concentration, counter-screen for HIF-2a inhibitor project, confirmation | shares compounds with HIF-2a block | MiaPaCa-2 HIF-1a luciferase reporter, desferoxamine, overnight | inhibition, % at 18.8 µM | 72% of 1,800 active;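 active means mean inhibition of the reporter signal across four replicates at the single tested dose of 50% or more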
* = called active by the depositor; x = no result shown. The list is not random: actives were taken first. Their share in the collection is about 2.7%.

SMILES	CF NFkB inh	TRPM1 prom inh	HIF-2a block	Peg3 prom inh-1	KKLEB cytotox	Shn3 3UTR inh	Peg3 prom inh-2	HIF-2a conf	HIF-1a cs	others
O=C(NC(c1cccnc1)C(F)(F)F)c1cc(COc2ccc3c(c2)CCCC3)on1 (stereo unspecified)	-28	-6	-214	32	11	54	x	x	x
O=C(Nc1cccc(-c2cccc(Cl)c2)c1)C1CCN(Cc2ccccn2)CC1	10	-5	19	35	-8	-9	x	x	x
COCCn1c(C)cc(C2=NNC(=NC3CC3)SC2)c1C	-19	102*	93*	104*	-2	91*	95*	99*	105*	Mdm2-MdmX confirm=101*
Cc1cccc(C)c1N1C(=O)c2ccccc2NC(=O)C1C(=O)NCCc1ccccc1F (stereo unspecified)	x	x	5	x	x	x	x	x	x
Cc1cccc(C)c1NS(=O)(=O)c1ccc(NC(=O)c2ccc(Cl)c([N+](=O)[O-])c2)cc1	-1	-6	91*	106*	-3	18	98*	25	108*	Mdm2-MdmX confirm=102*
C=CCNc1nc(-c2sc(NC(=O)C(C)(C)C)nc2C)c(-n2cc(-c3ccccc3)nn2)s1	x	x	-8	x	x	x	x	x	x
COC(=O)C1(C(=O)OC)C/C=C\CCN(S(=O)(=O)c2ccccc2[N+](=O)[O-])CC1	x	x	-1	x	x	x	x	x	x
Nc1nc(CCl)nc(Nc2cccc3ccccc23)n1	83*	x	40*	64*	-80*	1	72*	x	x	Mdm2-MdmX confirm=102*
CCCNC(=O)C1(C)CCN(C(=O)Cc2ccc3ccccc3c2)C1 (stereo unspecified)	-7	x	7	5	-18	6	x	x	x
O=c1cnnc(N/N=C/c2ccccn2)[nH]1	11	80*	14	62*	-2	96*	73*	x	x	Mdm2-MdmX confirm=87*
CCC1=C(CC2NCCc3ccccc32)CC2c3cc(OC)c(OC)cc3CCN2C1 (stereo unspecified)	63*	70*	41*	61*	-12	74	80*	39	104*	CF NFkB conf=72*
C(=N\Nc1ccc2ccccc2n1)/c1ccc2c(c1)OCCO2	2	90*	71*	79*	-22	32	77*	91*	100*
NC(=O)c1cccc2c1-c1ccccc1/C2=N/NC(N)=S	-43	2	10	20	8	-2	x	x	x
COc1cccc(-c2sc3ccccc3c2-c2ccc(OCCN(C)C)cc2)c1	49	18	79*	94*	-39	13	99*	19	107*
CC1(C(=O)NS(=O)(=O)Cc2ccccc2C(F)(F)F)CCN1C(=O)Cc1cccs1 (stereo unspecified)	0	x	-1	5	18	-3	x	x	x
Fc1ccc(-c2nnc(NC3=NCCCCC3)o2)cc1	6	62*	67*	82*	-10	58	57*	75*	66*
Cc1ccc(NS(=O)(=O)c2cc3c4c(cccc4c2)C(=O)NC3=O)cc1C	1	8	54*	57*	-2	31	60*	29	102*
O=C(CN1C(=O)c2ccccc2S1(=O)=O)c1ccc2c(c1)OCCCO2	-14	82*	93*	99*	0	94*	95*	99*	104*	Mdm2-MdmX confirm=96*

Source: PubChem (several laboratories)
